# Reference: PubChem BioAssay (Tox21)
# Results filed as inconclusive are left out. A call without a number means that no potency is given here. Active and inactive are the calls of the source. Unless noted, calls follow the shape of the dose curve; as a rule, active = well fitted curve in the direction sought with a large enough effect in the repeat runs; inconclusive = weak or mixed curves; inactive = no such curve, though single readings can be large; an effect the other way counts as inactive or inconclusive.
# Columns and labels:
# [1] = qHTS assay to identify aromatase inhibitors - cell viability counter screen (AID 743084);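 also: cells stimulated with testosterone during compound exposure; nearly all actives have a fitted effect of over 55% in size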; also: potency is read from the fitted curve at half-maximal effect
# [2] = qHTS assay to identify small molecule that activate the aryl hydrocarbon receptor (AhR) signaling pathway - cell viability counter screen (AID 743086);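 also: HepG2 liver cells carrying the AhR DRE luciferase reporter; series mostly up to about 70 µM; nearly all actives have a fitted effect of over 45% in size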
# In short: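 HepG2-AhR-luc (HG2L7.5c1) cells, 4000/well, treated 24 h at 37 C with compound; viability measured as CellTiter-Fluor fluorescence after 30 min in the same wells as the luciferase read.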
# [3] = target: Peroxisome proliferator-activated receptor gamma (Homo sapiens) (UniProt P37231); experiment: qHTS assay to identify small molecule antagonists of the peroxisome proliferator-activated receptor gamma (PPARg) signaling pathway (AID 743191; calls by dose curve; also: series mostly up to about 63 µM; nearly all actives have a fitted effect of over 30% in size)
# In short: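 GeneBLAzer PPARg UAS-bla HEK293H cells, 5 h post-plating, exposed to compounds 17 h at 37C. LiveBLAzer B/G FRET substrate added for 1 h at room temperature; beta-lactamase reporter read by fluorescence intensity.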
# [4] = qHTS assay to identify small molecule antagonists of the peroxisome proliferator-activated receptor gamma (PPARg) signaling pathway - cell viability counter screen (AID 743194); also: nearly all actives have a fitted effect of over 55% in size
# In short: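 Cytotoxicity counter screen in PPARg-bla HEK293H cells, same wells as reporter assay. Compounds plus 50 nM rosiglitazone (final) for 17 h at 37 C, then viability read by CellTiter-Glo luminescence.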
# [5] = qHTS assay for small molecule agonists of the antioxidant response element (ARE) signaling pathway (AID 743202; active = well fitted activation curve with a large enough effect in the signal ratio in the repeat runs, not every such curve was filed as active; the % refers to the signal ratio; also: potency is read from the fitted curve at half-maximal effect)
# In short: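 HepG2 ARE-bla reporter line, 2,000 cells/well; 5 h preincubation 37 C/5% CO2; compound (DMSO) 16 h 37 C; B/G FRET substrate 2 h RT; fluorescence intensity.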
# [6] = qHTS assay for small molecule agonists of the antioxidant response element (ARE) signaling pathway - cell viability counter screen (AID 743203; calls by dose curve; also: nearly all actives have a fitted effect of over 55% in size; also: potency is read from the fitted curve at half-maximal effect)
# In short: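 Measured in the same wells as the beta-lactamase ARE reporter, this read-out is CellTiter-Glo luminescence from HepG2 ARE-bla cells given compounds for 16 hrs.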
# [7] = qHTS assay for small molecule activators of the heat shock response signaling pathway - cell viability counter screen (AID 743209); also: nearly all actives have a fitted effect of over 50% in size
# In short: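 Same-well multiplex: after 2.5 h room-temperature incubation with LiveBLAzer B/G substrate and fluorescence reading, CellTiter-Glo reagent was added to HSE-bla HeLa cells that had received compound for 5 h at 37 C; luminescence read after 30 min.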
# [8] = qHTS assay for small molecule activators of the heat shock response signaling pathway (AID 743210; active = well fitted activation curve with a large enough effect in the signal ratio in the repeat runs, with a control signal flat, not every such curve was filed as active; the % refers to the signal ratio;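 also: HeLa cells with beta-lactamase reporter driven by heat shock elements; series mostly up to about 63 µM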)
# In short: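 Beta-lactamase reporter read-out: FRET substrate fluorescence after 2.5 h at RT, following 5 h compound treatment at 37 C of HeLa cells carrying HSE-driven bla reporter; quantitative HTS format.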
# [9] = target: Peroxisome proliferator-activated receptor gamma (Homo sapiens) (UniProt P37231); experiment: qHTS assay to identify small molecule agonists of the peroxisome proliferator-activated receptor gamma (PPARg) signaling pathway (AID 743094; active = well fitted activation curve with a large enough effect in the signal ratio in the repeat runs, not every such curve was filed as active; the % refers to the signal ratio)
# In short: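 Cell-based bla reporter, HEK293H background, PPARg-driven UAS. Pre-incubation 5 h, 37C, 5% CO2. Compound 17 h, 37C. Substrate 1 h RT; fluorescence.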
# [10] = target: Aryl hydrocarbon receptor (Homo sapiens) (UniProt P35869); experiment: qHTS assay to identify small molecule that activate the aryl hydrocarbon receptor (AhR) signaling pathway (AID 743085);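 also: HG2L7.5c1 human HepG2 liver cells with stably integrated DRE-driven firefly reporter; series mostly up to about 70 µM; nearly all actives have a fitted effect of over 15% in size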
# In short: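 Compounds were tested in HepG2 hepatocellular carcinoma cells harbouring a stably integrated luciferase gene under control of 20 DREs. Increased reporter signal after 24 h treatment at 37C was taken as AhR activation.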
# Sequence of Aryl hydrocarbon receptor (Homo sapiens) (P35869 whole entry, looked up): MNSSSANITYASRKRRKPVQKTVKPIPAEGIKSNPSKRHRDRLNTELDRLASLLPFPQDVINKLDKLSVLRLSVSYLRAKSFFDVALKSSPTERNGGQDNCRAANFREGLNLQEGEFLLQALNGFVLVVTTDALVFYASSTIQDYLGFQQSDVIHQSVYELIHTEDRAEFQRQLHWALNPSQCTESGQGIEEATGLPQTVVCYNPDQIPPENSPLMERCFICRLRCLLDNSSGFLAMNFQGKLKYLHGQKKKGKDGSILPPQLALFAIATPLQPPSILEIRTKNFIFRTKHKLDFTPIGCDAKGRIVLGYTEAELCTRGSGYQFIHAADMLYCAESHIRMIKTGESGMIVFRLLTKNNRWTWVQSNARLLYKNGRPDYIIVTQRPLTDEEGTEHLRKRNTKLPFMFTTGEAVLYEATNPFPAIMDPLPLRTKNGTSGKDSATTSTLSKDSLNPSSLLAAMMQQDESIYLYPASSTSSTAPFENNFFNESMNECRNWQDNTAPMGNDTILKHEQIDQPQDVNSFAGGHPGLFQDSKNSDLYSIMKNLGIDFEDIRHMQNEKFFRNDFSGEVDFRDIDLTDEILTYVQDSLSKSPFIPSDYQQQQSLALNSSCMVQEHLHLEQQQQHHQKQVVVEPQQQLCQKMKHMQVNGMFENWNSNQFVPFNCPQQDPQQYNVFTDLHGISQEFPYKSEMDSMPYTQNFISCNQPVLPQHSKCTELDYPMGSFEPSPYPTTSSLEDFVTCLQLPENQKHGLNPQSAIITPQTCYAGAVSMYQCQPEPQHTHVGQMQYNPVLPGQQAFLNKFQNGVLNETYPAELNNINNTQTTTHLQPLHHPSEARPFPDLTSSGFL
# Sequence of Peroxisome proliferator-activated receptor gamma (Homo sapiens) (P37231 whole entry, looked up): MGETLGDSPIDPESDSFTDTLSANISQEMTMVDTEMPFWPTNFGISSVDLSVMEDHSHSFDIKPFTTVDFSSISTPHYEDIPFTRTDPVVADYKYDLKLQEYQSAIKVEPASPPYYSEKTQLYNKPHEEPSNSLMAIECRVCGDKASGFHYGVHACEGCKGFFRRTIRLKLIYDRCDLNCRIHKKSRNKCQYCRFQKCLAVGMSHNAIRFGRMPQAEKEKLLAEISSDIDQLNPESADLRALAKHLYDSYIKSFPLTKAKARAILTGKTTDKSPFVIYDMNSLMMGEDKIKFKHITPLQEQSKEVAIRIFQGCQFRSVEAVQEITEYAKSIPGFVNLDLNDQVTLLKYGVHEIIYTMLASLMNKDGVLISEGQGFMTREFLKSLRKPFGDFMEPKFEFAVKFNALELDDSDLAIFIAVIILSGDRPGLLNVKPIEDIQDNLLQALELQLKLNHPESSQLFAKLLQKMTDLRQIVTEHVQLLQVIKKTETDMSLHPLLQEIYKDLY
SMILES,Potency [1],outcome [2],Potency [3],Potency [4],Potency [5],Potency [6],outcome [7],Potency [8],Potency [9],Potency [10]
COc1cc(N)c(Cl)cc1C(=O)NC1CCN(Cc2ccccc2)CC1,inactive,inactive,inactive,inactive,inactive,inactive,inactive,inactive,–,–
CC1CN(c2ccccc2)NC1=O (stereo not given),inactive,inactive,–,–,–,inactive,inactive,–,–,–
CCN(CC)CCOc1ccc(Cc2ccccc2)cc1,inactive,–,inactive,inactive,–,inactive,inactive,inactive,inactive,–
O=C(O)[C@@H](O)[C@H](O)[C@H](O)[C@@H](O)C(=O)O,inactive,inactive,–,inactive,inactive,inactive,–,inactive,inactive,–
Cc1c(N)cccc1N,inactive,inactive,–,inactive,–,inactive,inactive,inactive,–,–
NS(=O)(=O)c1cc(-c2nn[nH]n2)c(NCc2cccs2)cc1Cl,inactive,inactive,–,inactive,10.6 µM (active),inactive,inactive,–,–,–
CN1CCN(c2c(F)cc3c(=O)c(C(=O)O)cn(CCF)c3c2F)CC1,inactive,inactive,inactive,inactive,–,inactive,inactive,inactive,–,–
O=C(O[C@@H](C(=O)O)[C@@H](OC(=O)c1ccccc1)C(=O)O)c1ccccc1,inactive,inactive,–,inactive,inactive,inactive,inactive,inactive,inactive,–
CCN1CC(CCN2CCOCC2)C(c2ccccc2)(c2ccccc2)C1=O (stereo not given),inactive,inactive,inactive,inactive,–,inactive,inactive,inactive,–,–
CCCOCCC,inactive,inactive,–,inactive,inactive,inactive,inactive,inactive,–,–
O=C(Cl)c1cccc([N+](=O)[O-])c1,inactive,inactive,–,inactive,–,inactive,inactive,inactive,–,–
O=c1[nH]c(=O)n([C@H]2C[C@H](O)[C@@H](CO)O2)cc1C(F)(F)F,inactive,inactive,–,inactive,–,inactive,inactive,–,–,–
FC(F)(F)c1ccccc1,inactive,inactive,–,inactive,–,inactive,–,inactive,–,–
O=C(CC(=O)C(F)(F)F)c1ccccc1,inactive,inactive,–,inactive,inactive,inactive,inactive,–,–,–
CCCCOc1cc(C(=O)NCCN(CC)CC)c2ccccc2n1,inactive,inactive,–,–,–,inactive,inactive,inactive,–,–
O=C1CCC(C2CCCCC2)CC1,inactive,inactive,–,–,–,inactive,inactive,–,–,–
CCc1cc(Cl)c(OC)c(C(=O)NC[C@@H]2CCCN2CC)c1O,inactive,inactive,–,inactive,–,inactive,inactive,inactive,inactive,–
CC(C)(C)C1CCCCC1=O (stereo not given),inactive,inactive,–,inactive,inactive,inactive,inactive,inactive,–,–
CC(C)CC(=O)OCc1ccccc1,inactive,inactive,–,inactive,inactive,inactive,inactive,inactive,inactive,–
COc1ccccc1N1CCN(CCCNc2cc(=O)n(C)c(=O)n2C)CC1,inactive,inactive,–,inactive,–,inactive,inactive,–,inactive,–
Cc1cc(S(=O)(=O)O)c(N)cc1Cl,inactive,inactive,–,inactive,–,inactive,inactive,inactive,inactive,–

SMILES,Potency [1],outcome [2],Potency [3],Potency [4],Potency [5],Potency [6],outcome [7],Potency [8],Potency [9],Potency [10]
CCN(O)CC,inactive,inactive,–,inactive,inactive,inactive,inactive,inactive,inactive,–
Cc1nc(-c2ccccn2)ncc1C(=O)Nn1cc(C)c2cc(F)ccc21,inactive,inactive,–,inactive,–,inactive,inactive,inactive,–,–
O=C1Nc2ccc([N+](=O)[O-])cc2C1=O,–,–,–,–,–,inactive,inactive,inactive,–,–
c1ccc(CN(CC2=NCCN2)c2ccccc2)cc1,inactive,–,–,inactive,–,inactive,inactive,inactive,–,–
CCCC(CCC)(C(=O)OCC)C(=O)OCC,–,–,–,inactive,–,inactive,–,inactive,–,–
CC(C)C(=O)OCC(C)(C)C(O)C(C)C (stereo not given),–,inactive,–,inactive,–,inactive,inactive,inactive,inactive,–
CCCS(=O)c1ccc2nc(NC(=O)OC)[nH]c2c1 (stereo not given),–,–,–,inactive,–,inactive,inactive,inactive,–,–
NC(=O)NS(=O)(=O)c1ccc(Cl)cc1,–,–,–,inactive,inactive,inactive,inactive,–,–,–
CCc1cc2cc(OC)c(OC)cc2c(Cc2ccccc2)n1,–,–,–,inactive,inactive,inactive,inactive,inactive,–,–
CCOC(=O)c1cc(=O)c2c(OCC(COc3cccc4oc(C(=O)OCC)cc(=O)c34)OC(=O)[C@@H](N)CCCCN)cccc2o1,–,–,inactive,inactive,inactive,inactive,inactive,inactive,–,–
CN1CCN(N)CC1,–,–,–,inactive,inactive,inactive,inactive,inactive,–,–
Cc1cc(NS(=O)(=O)c2ccc(N)cc2)nc(C)n1,–,inactive,inactive,inactive,inactive,inactive,inactive,inactive,inactive,inactive
Cc1c[nH]c(=S)[nH]c1=O,–,inactive,inactive,inactive,–,inactive,inactive,–,–,–
C/C(=N\O)[C@@H](C)NCC(C)(C)CN[C@H](C)/C(C)=N/O,–,–,–,inactive,inactive,inactive,inactive,inactive,–,–
N#CSCC(=O)O,–,–,–,inactive,–,inactive,inactive,–,–,–
Cc1ccccc1C(=O)Nc1ccc(C(=O)N2CCCC(O)c3cc(Cl)ccc32)c(C)c1 (stereo not given),inactive,–,inactive,inactive,inactive,inactive,inactive,inactive,–,–
CCCC1CCC(=O)O1 (stereo not given),–,inactive,inactive,inactive,inactive,inactive,inactive,inactive,inactive,inactive
Cc1nc(N)nc(N)c1-c1ccc(Cl)c(Cl)c1,–,–,–,–,–,0.668 µM (active),inactive,inactive,–,–
CCC(=O)c1ccc2c(c1)N(CCCN(C)C)c1ccccc1S2,–,–,–,inactive,–,–,–,inactive,–,inactive
O=C(C(Cl)Cl)N1CCOC12CCCCC2,–,inactive,–,inactive,–,inactive,inactive,–,–,–
CCCOc1ccc2c(c1)CC[C@@H]1[C@@H]2CC[C@]2(C)C(OC)CC[C@@H]12 (stereo not given in full),–,–,–,inactive,–,inactive,inactive,inactive,–,–

SMILES,Potency [1],outcome [2],Potency [3],Potency [4],Potency [5],Potency [6],outcome [7],Potency [8],Potency [9],Potency [10]
CN(C)CC[C@@H](c1ccc(Cl)cc1)c1ccccn1,–,inactive,–,inactive,inactive,inactive,inactive,inactive,–,inactive
CN(C)C(=O)NC1(c2ccccc2)CCN(CCC[C@]2(c3ccc(Cl)c(Cl)c3)CCCN(C(=O)c3ccccc3)C2)CC1,6.51 µM (active),–,–,inactive,–,14.6 µM (active),inactive,–,–,–
COC(=O)/C=C(/C)N,–,–,–,inactive,inactive,inactive,inactive,inactive,–,–
CC(=O)O[C@H]1CC[C@@]2(C)C(=CC[C@@H]3[C@@H]2CC[C@]2(C)C(C(C)=O)=CC[C@@H]32)C1,–,–,inactive,inactive,–,inactive,inactive,inactive,–,–
CCCCCCOc1ccc(N)cc1,–,inactive,inactive,inactive,inactive,–,–,–,–,–
O=C(CCCl)NCc1ccccc1,–,–,–,inactive,inactive,inactive,inactive,inactive,–,–
Nc1ccc2ccccc2c1S(=O)(=O)O,–,–,–,inactive,12.4 µM (active),inactive,inactive,–,–,–
O=Cc1ccc(O)c(O)c1O,–,–,–,inactive,23.7 µM (active),inactive,–,–,–,–
Cc1cc2c(s1)Nc1ccccc1N=C2N1CCN(C)CC1,23.7 µM (active),–,–,inactive,–,inactive,inactive,–,inactive,–
CCOc1ccc(NS(=O)(=O)c2ccc(N)cc2)nn1,–,inactive,–,inactive,–,inactive,–,inactive,–,–
CN1CCC[C@@H]1Cc1c[nH]c2ccc(CCS(=O)(=O)c3ccccc3)cc12,inactive,–,–,inactive,inactive,inactive,inactive,inactive,–,–
CCCCCCn1c(=O)c2c(ncn2C)n(C)c1=O,–,–,–,inactive,inactive,inactive,inactive,inactive,–,–
O=[N+]([O-])c1nccn1CO[C@@H](CO)[C@H](O)CO,inactive,–,inactive,inactive,inactive,inactive,inactive,–,–,–
Cc1cn([C@@H]2O[C@H](CO)[C@@H](O)[C@@H]2F)c(=O)[nH]c1=O,–,–,–,inactive,inactive,inactive,inactive,inactive,–,–
CCC/C=C/CO,–,inactive,–,inactive,inactive,inactive,inactive,–,inactive,inactive
CC[C@H]1CC[C@H](NCc2cc3c(cc2OC)[C@H]2C[C@H]2C(=O)N3C)[C@H](c2ccccc2)N1,–,–,inactive,inactive,–,inactive,inactive,inactive,–,–
CC(Oc1c(Cl)cccc1Cl)C1=NCCN1 (stereo not given),–,–,inactive,inactive,–,inactive,inactive,–,–,–
COC(=O)N[C@H](C(=O)N[C@@H](Cc1ccccc1)[C@@H](O)CN(Cc1ccc(-c2ccccn2)cc1)NC(=O)[C@@H](NC(=O)OC)C(C)(C)C)C(C)(C)C,–,–,inactive,inactive,–,inactive,inactive,inactive,–,–
Cc1onc(-c2ccccc2)c1C(=O)Cl,–,–,–,inactive,inactive,inactive,inactive,inactive,–,–
CC1=NN(c2cc(Cl)c(S(=O)(=O)O)cc2Cl)C(=O)C1N=Nc1ccc(S(=O)(=O)O)cc1 (stereo not given),–,–,inactive,inactive,inactive,inactive,inactive,–,–,inactive
